KB-3-1 cytotox = kills parental KB-3-1 adenocarcinoma cells | KB-3-1 viability, CellTiter-Glo ATP luminescence, 72 h | Potency, µM (top dose mostly 46.1 µM), usual class: cytotoxic | 400,000 tested, 1.4% active; also: nearly all actives have a fitted effect of over 60% in size
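Multi-concentration cytotoxicity screen in KB-3-1 cells grown in DMEM lacking phenol red with 10% FBS. After 72 h at 37 °C with compound, ATP-dependent luminescence was recorded.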
HT1080 IDH1KD tx = kills HT-1080 cells with IDH1 knockdown; HT-1080 IDH1 knockdown viability, ATP luminescence, 48 h; Potency, µM (titrated, usually from 46.1 µM), hits mostly cytotoxic; 360,000 tested, 2% active; AID 686971
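% activity derives from luminescence (CellTiter-Glo), normalised to DMSO and no-cell wells. HT-1080-IDH1KD cells, 750/well, had 48 h compound exposure at 37 °C.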
DT40 TDP1 CPT = DT40-hTDP1 cell growth loss with CPT; 420,000 tested, 12% active; chicken DT40 Tdp1-/-;hTDP1 cells + 20 nM CPT, ATP luminescence, 48 h; AID 686979; Potency, µM (highest dose often 46.2 µM), most hits filed as inhibitors; also: nearly all actives have a fitted effect of over 55% in size
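Chicken DT40 Tdp1-/- cells complemented with human TDP1, 400 cells/well, exposed to compounds plus 20 nM camptothecin for at least 48 h at 37 C; viability read as ATP content by CellTiter-Glo luminescence.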
HT1080-NT tox = kills 2HG-producing HT-1080-NT fibrosarcoma cells; HT-1080-NT fibrosarcoma viability, CellTiter-Glo ATP luminescence, 48 h; 360,000 tested, 1.6% active; Potency, µM (series often up to 46.1 µM), hits mostly cytotoxic;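 also: NT is the 2HG producing partner of a matched IDH1 knockdown line; nearly all actives have a fitted effect of over 55% in size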
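Toxicity toward the 2HG-producing NT line was scored as %Activity, normalised to DMSO and no-cell wells, from CellTiter-Glo luminescence after 48 hours' treatment.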
DT40 TDP1 no CPT = qHTS for Inhibitors of human tyrosyl-DNA phosphodiesterase 1 (TDP1): qHTS in cells in absence of CPT; Potency, µM (highest dose often 46.2 µM), usual class: inhibitors; AID 686978, 2013; DT40 Tdp1-/- hTDP1 cells, no CPT, ATP luminescence, 48 h; 420,000 tested, 15% active; also: nearly all actives have a fitted effect of over 55% in size
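Camptothecin absent (DMSO only). Human TDP1-complemented DT40 knockout cells, 400 cells/well, 37 °C for minimum 48 hr; ATP measured via CellTiter-Glo, 30 min dark incubation, luminescence.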
KB-V1 cytotox = kills drug-selected multidrug resistant KB-V1 cells; KB-V1 MDR cells viability, CellTiter-Glo, 72 h; Potency, µM (titrated, usually from 46.1 µM), hits mostly cytotoxic; 400,000 tested, 3.4% active; also: nearly all actives have a fitted effect of over 60% in size
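KB-V1 MDR subline cells in DMEM (phenol-red free, 10% FBS) exposed to compounds in qHTS concentration series for 72 h at 37 degrees C. Viability read by CellTiter-Glo luminescence; concentration-effect curves fitted after normalization and correction.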
Hits are given with their value; i = inactive; ? = inconclusive; nt = no result given; [ ] = another dose, or the depositor's remark. Hits are enriched below; roughly 19% of the tested compounds scored in any of these assays. Calls follow the shape of the dose curve; as a rule, active = well fitted curve in the direction sought with a large enough effect; inconclusive = small, poorly fitted or top-dose-only effect, or another doubt; inactive = no such curve, though single readings can be large; an effect the other way counts as inactive or inconclusive.

SMILES | KB-3-1 cytotox | HT1080 IDH1KD tx | DT40 TDP1 CPT | HT1080-NT tox | DT40 TDP1 no CPT | KB-V1 cytotox
COC(=O)c1c(N2C(=O)CC(Sc3ccccc3C(=O)O)C2=O)sc(C)c1C (stereo unspecified) | i | i | ? | i | ? | i
O=C(COc1ccccc1O)NNc1ccccc1 | ? | 3.26µM | i | 2.31µM | i | ?
O=C(C1CCCN(S(=O)(=O)c2ccc(F)cc2)C1)N1CCCC1 (stereo unspecified) | i | i | i | i | i | i
CCOC(=O)N1CCc2c(sc(NCc3sccc3C)c2C(=O)Nc2ccccc2OCC)C1 | i | nt | ? | nt | 23µM | i
CCSC1=N/C(=C\c2ccccc2)C(=O)N1c1ccc(OC)cc1 | i | i | ? | i | 20.6µM | i
CN(C1=NS(=O)(=O)c2ccccc21)c1ccc(OC(=O)c2ccccc2)cc1 | i | i | i | i | ? | i
CCOc1ccc(NC(=O)CN2CCN(c3ccccc3C)CC2)cc1S(=O)(=O)N1CCCC1 | i | i | ? | i | ? | 4.11µM
N#C/C(=C/c1ccc(N2CCOCC2)o1)C(=O)NC1CCCCC1 | ? | i | ? | i | ? | i
COc1ccc(C)cc1NCc1nnc2n1CCCCC2 | i | nt | i | nt | i | i
CCCc1cc(=O)[nH]c2nnc(SCCC(C)C)n12 | nt | nt | i | nt | i | nt
Cc1ccc(S(=O)(=O)N2CCN(C(=O)COC(=O)c3cccc(Cl)c3)CC2)c(C)c1 | i | i | ? | i[9.24 µM] | ? | i
CC(C)(C)Nc1nc(N2CCCC2)nc(N2CCCC2)n1 | ? | i | ? | i | 16µM | i
N#CC(c1ccc(N)cc1)C(CC(=O)c1ccccc1)c1ccccc1 (stereo unspecified) | i | i | ? | i | 29µM | i
COc1ccc(S(=O)(=O)NCc2ccccn2)cc1NC(=O)c1ccc(Cl)cc1 | ? | ? | ? | ? | 16.4µM | ?
COc1cc(-c2nc3ccc(Cl)cn3c2Nc2ccc3c(c2)OCO3)ccc1O | i | nt | 15µM | nt | 13µM | i
Cc1oc2ncn(CC(C)C)c(=O)c2c1C(=O)NCCc1ccc(Cl)cc1 | i | nt | ? | nt | 15µM | i
O=C1c2ccccc2C(=O)C1c1cc2ccccc2cn1 | i | nt | 1.78µM | nt | 7.08µM | i
Cc1ccc(S(=O)(=O)Nc2ccc(N(C)C)cc2)cc1 | ? | i | i | i | ? | i
COc1ccc(CN2C(=O)CCC2(C)c2nnnn2Cc2ccccc2)cc1 (stereo unspecified) | i | i | i | i | i | ?
O=C1Nc2c(Cl)cc(Cl)cc2C1=O | i | ? | 7.3µM | i | 10µM | i
CC1(C(=O)NCc2cccc(Cl)c2)Cc2c(-c3ccc(C(N)=O)cc3)ccnc2O1 (stereo unspecified) | ? | i | i | i | ? | ?
CCc1ccc(C#CC2=CC(=O)CC(C)(C)C2)cc1 | i | i | ? | i | ? | i
COC(=O)c1sccc1S(=O)(=O)N1CCC(n2c(CC3CCCC3)nc3cccnc32)CC1 | nt | nt | i | nt | i | nt
O=C(CCC1N=C2c3ccccc3N=C(SCc3ccc(F)cc3)N2C1=O)NC1CCCCC1 (stereo unspecified) | i | nt | 21µM | nt | 10µM | i
CN(C)S(=O)(=O)c1ccc(NC(=O)N2CCN(c3ccccc3Cl)CC2)cc1 | i | i | i | i | ? | ?
Cn1c(OCc2cccnc2)nc2c1c(=O)n(Cc1ccc(Br)cc1)c(=O)n2C | i | i | ? | i | ? | ?

Screening data deposited in PubChem by National Center for Advancing Translational Sciences (NCATS).
